Targets with a hit are over-represented here; the source holds about 8,800 in all. About 0.5% of all pairs of compound and target were hits.
How the values were obtained:
Assay in all cases: log2 fold change, soluble protein after heating vs DMSO (PISA); higher = thermal stabilisation; K562 lysate, 10 uM; active = over 0.2 and 3.5 SD of the protein, either way, in both replicates (recomputed)
[1] = compound: C1=CC=C(C=C1)[C@H](COC2=CC3=C(C=C2)NC(=O)N3)NC(=O)C4=CC=CN(C4=O)CC5=CC(=C(C=C5)F)F
Summary of the method: (§1)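 K562 pellets were dounce-homogenised in PBS pH 7.4 with 1 mM MgCl2, and the crude extract at 1 mg/mL protein was treated with 10 μM compound for 30 min. Aliquots were heated for 3 min across 48°C-58°C, pooled, and brought to 0.5% NP-40 at 4°C; soluble protein was the supernatant after 21,000xg for 90 min. Soluble protein was quantified by TMTpro 16plex LC-MS/MS with channel sums equalised, and reported as log2 fold change in thermal stability against DMSO controls, with values from duplicates.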

[2] = compound: CC1=C(SC2=C1C(=N[C@H](C3=NN=C(N32)C)CC(=O)N)C4=CC=C(C=C4)Cl)C
Summary of the method: as §1

[3] = compound: CC1=C2C(=CC=C1)N=C(N(C2=O)C3=CC=CC=C3C)CN4C=NC5=C(N=CN=C54)N
Summary of the method: as §1

[4] = compound: Cc1sc2c(c1C)C(c1ccc(Cl)cc1)=N[C@@H](CC(=O)OC(C)(C)C)c1nnc(C)n1-2
Summary of the method: as §1

[5] = compound: c1ccc([C@@H]2C[C@H]2NC2CCNCC2)cc1
Summary of the method: as §1

Measured: log2 fold change

MYO1D (UniProt O94832)
inactive: [1] -0.006 | [2] 0.002 | [3] 0.015 | [4] -0.006 | [5] 0.02

NUP93 (UniProt Q8N1F7)
inactive: [1] -0.054 | [2] -0.017 | [3] -0.006 | [4] 0.007 | [5] 0.031

OSBPL6 isoform 5 (UniProt Q9BZF3)
inactive: [1] 0.014 | [2] -0.023 | [3] 0.02 | [4] 0.023 | [5] -0.087

NUP188 (UniProt Q5SRE5)
inactive: [1] -0.044 | [2] -0.009 | [3] 0 | [4] -0.001 | [5] 0.016

NUDT4 (UniProt Q9NZJ9)
inactive: [1] 0.037 | [2] -0.025 | [3] 0.004 | [4] 0.075 | [5] 0.242

OSBP2 (UniProt Q969R2)
inactive: [1] 0.021 | [2] 0.046 | [3] 0.019 | [4] -0.095 | [5] -0.439

NFAT5 isoform 4 (UniProt O94916)
inactive: [1] -0.208 | [2] 0.11

MRPL53 (UniProt Q96EL3)
inactive: [1] -0.056 | [2] -0.102 | [3] 0.079 | [4] -0.026 | [5] -0.093

NARF (UniProt Q9UHQ1)
inactive: [1] -0.023 | [2] -0.005 | [3] 0.017 | [4] -0.019 | [5] 0

PAFAH1B3 (UniProt Q15102)
inactive: [1] 0 | [2] 0.042 | [3] 0.045 | [4] 0.047 | [5] 0.014

NPTN (UniProt Q9Y639)
inactive: [1] 0.026 | [2] -0.045 | [3] -0.038 | [4] -0.018 | [5] -0.006

NSUN2 (UniProt Q08J23)
inactive: [1] -0.016 | [2] 0.011 | [3] -0.009 | [4] 0.021 | [5] 0.019

NUP210 (UniProt Q8TEM1)
inactive: [1] -0.101 | [2] 0.07 | [3] 0.016 | [4] 0.04 | [5] 0.028

NAA30 (UniProt Q147X3)
Chain of UniProt Q147X3 (Q147X3 whole entry, looked up): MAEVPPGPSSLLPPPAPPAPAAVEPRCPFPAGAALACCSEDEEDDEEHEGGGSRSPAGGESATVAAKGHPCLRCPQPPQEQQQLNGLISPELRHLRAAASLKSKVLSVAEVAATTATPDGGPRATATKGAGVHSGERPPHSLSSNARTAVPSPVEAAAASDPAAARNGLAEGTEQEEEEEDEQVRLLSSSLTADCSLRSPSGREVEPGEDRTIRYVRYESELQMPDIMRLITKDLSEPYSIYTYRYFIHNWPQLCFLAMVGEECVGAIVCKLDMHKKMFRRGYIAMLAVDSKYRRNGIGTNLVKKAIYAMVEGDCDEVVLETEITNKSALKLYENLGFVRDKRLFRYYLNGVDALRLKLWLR
inactive: [1] 0 | [2] 0.018 | [3] 0.033 | [4] 0.02 | [5] -0.013

PAIP2 (UniProt Q9BPZ3)
inactive: [1] -0.009 | [2] 0.042 | [3] 0.03 | [4] 0.021 | [5] 0.036

NDUFS1 isoform 2 (UniProt P28331)
Chain of UniProt P28331 (P28331 whole entry, looked up): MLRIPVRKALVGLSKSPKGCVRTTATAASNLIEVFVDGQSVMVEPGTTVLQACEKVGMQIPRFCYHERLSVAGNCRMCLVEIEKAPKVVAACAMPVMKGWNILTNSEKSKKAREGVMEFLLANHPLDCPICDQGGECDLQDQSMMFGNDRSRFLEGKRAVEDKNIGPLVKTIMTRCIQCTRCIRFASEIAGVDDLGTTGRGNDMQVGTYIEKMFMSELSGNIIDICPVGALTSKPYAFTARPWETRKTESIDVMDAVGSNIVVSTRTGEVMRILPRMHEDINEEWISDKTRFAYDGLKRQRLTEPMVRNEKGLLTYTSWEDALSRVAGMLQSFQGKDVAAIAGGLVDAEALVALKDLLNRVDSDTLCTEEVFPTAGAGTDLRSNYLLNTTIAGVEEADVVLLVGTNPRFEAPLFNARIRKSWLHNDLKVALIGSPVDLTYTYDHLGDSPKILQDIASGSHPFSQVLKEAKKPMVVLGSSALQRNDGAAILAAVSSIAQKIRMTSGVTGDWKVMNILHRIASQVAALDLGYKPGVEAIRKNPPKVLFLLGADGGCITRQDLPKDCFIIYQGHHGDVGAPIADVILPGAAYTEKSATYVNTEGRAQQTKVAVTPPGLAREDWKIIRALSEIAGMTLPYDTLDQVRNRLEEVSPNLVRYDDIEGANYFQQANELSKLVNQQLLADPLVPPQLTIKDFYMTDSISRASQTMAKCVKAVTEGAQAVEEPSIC
inactive: [1] 0.009 | [2] -0.003 | [3] 0.022 | [4] 0.013 | [5] 0.035

MTCH2 (UniProt Q9Y6C9)
inactive: [1] 0.013 | [2] 0.001 | [3] -0.006 | [4] -0.014 | [5] -0.083

NIPSNAP3A (UniProt Q9UFN0)
active: [5] 0.322
inactive: [1] 0.083 | [2] -0.037 | [3] -0.013 | [4] -0.036

NFKBIE (UniProt O00221)
inactive: [1] -0.014 | [2] -0.068 | [3] 0.033 | [4] 0.081 | [5] -0.087

NUMBL (UniProt Q9Y6R0)
inactive: [1] -0.047 | [2] 0.038 | [3] 0.039 | [4] -0.096 | [5] -0.012

NOB1 (UniProt Q9ULX3)
Chain of UniProt Q9ULX3 (Q9ULX3 whole entry, looked up): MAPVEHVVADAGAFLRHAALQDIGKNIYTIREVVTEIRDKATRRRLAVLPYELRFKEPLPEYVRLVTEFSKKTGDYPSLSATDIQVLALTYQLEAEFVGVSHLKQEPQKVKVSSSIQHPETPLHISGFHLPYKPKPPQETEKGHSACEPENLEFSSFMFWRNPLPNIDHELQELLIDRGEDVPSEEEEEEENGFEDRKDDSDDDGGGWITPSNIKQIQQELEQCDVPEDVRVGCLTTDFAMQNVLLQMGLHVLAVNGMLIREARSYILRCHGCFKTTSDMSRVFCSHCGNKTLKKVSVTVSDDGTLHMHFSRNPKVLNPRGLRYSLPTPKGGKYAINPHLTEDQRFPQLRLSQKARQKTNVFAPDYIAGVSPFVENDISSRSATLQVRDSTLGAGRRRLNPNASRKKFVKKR
inactive: [1] 0.004 | [2] -0.051 | [3] 0.038 | [4] -0.021 | [5] 0.13

NAA38 isoform 2 (UniProt Q9BRA0)
active: [5] -0.344
inactive: [1] -0.002 | [2] 0.02 | [3] 0.063 | [4] -0.005

NCK1 (UniProt P16333)
inactive: [1] 0.018 | [2] 0 | [3] 0.022 | [4] 0.003 | [5] 0.049

NOC2L (UniProt Q9Y3T9)
inactive: [1] 0.004 | [2] -0.019 | [3] 0.009 | [5] -0.012
active: [4] 0.324

NUSAP1 (UniProt Q9BXS6)
Chain of UniProt Q9BXS6 (Q9BXS6 whole entry, looked up): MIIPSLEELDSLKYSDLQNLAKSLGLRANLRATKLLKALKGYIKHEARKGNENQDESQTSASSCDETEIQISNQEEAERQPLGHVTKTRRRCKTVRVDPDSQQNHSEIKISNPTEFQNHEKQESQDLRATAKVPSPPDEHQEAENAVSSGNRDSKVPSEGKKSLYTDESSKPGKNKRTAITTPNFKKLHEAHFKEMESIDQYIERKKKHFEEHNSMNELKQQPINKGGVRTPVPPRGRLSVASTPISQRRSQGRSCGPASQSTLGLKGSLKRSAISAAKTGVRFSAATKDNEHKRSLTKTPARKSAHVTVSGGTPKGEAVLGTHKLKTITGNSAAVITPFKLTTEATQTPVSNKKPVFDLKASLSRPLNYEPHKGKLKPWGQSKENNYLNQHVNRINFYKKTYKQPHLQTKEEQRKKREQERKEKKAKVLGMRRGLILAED
inactive: [1] 0.039 | [2] 0.018 | [3] -0.001 | [4] 0.026 | [5] -0.223

MYH6 (UniProt P13533)
inactive: [1] -0.552 | [2] 0.239

OSBPL3 isoform 2 (UniProt Q9H4L5)
inactive: [1] -0.02 | [2] -0.018 | [3] 0.043 | [4] -0.017 | [5] 0.004

PARG (UniProt Q86W56)
inactive: [1] -0.011 | [2] -0.006 | [3] -0.005 | [4] -0.004 | [5] 0.091

NSL1 (UniProt Q96IY1)
inactive: [1] 0.028 | [2] 0.012 | [3] -0.001 | [4] 0.053 | [5] -0.014

NBN (UniProt O60934)
inactive: [1] 0.074 | [2] 0.046 | [3] 0.003 | [4] -0.011 | [5] 0.059

NDC1 (UniProt Q9BTX1)
inactive: [1] 0.001 | [2] -0.055 | [3] 0.003 | [4] 0.02 | [5] -0.172

MYO9A isoform 4 (UniProt B2RTY4)
inactive: [1] -0.124 | [2] -0.047 | [3] 0.094 | [4] -0.027 | [5] -0.02

NNT (UniProt Q13423)
inactive: [1] -0.005 | [2] 0.052 | [3] 0 | [4] 0.015 | [5] 0.034

NAA16 (UniProt Q6N069)
Chain of UniProt Q6N069 (Q6N069 whole entry, looked up): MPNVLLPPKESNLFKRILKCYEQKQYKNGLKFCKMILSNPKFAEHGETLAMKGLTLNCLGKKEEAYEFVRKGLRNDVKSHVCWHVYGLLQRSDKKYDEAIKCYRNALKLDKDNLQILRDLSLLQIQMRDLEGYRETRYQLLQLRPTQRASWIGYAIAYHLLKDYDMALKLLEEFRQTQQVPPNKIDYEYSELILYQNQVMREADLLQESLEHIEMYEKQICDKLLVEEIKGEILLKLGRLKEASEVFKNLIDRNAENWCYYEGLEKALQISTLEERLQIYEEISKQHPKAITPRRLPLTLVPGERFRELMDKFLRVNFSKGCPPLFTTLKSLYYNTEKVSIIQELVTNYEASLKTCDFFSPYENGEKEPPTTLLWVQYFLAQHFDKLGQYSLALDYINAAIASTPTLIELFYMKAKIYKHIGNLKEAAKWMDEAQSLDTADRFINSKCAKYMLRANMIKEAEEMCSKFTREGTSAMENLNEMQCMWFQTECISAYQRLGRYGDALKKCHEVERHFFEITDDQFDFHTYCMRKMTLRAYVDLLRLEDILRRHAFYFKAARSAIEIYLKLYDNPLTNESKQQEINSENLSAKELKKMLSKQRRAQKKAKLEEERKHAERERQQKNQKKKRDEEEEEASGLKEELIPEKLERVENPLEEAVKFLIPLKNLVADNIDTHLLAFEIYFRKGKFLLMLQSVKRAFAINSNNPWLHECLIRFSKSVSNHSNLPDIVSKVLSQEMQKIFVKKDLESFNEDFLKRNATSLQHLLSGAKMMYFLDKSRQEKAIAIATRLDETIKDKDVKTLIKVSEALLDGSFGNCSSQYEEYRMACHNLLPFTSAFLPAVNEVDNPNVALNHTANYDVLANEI
inactive: [1] 0.027 | [2] 0.01 | [3] 0.168 | [4] 0.065

PBK (UniProt Q96KB5)
Chain of UniProt Q96KB5 (Q96KB5 whole entry, looked up): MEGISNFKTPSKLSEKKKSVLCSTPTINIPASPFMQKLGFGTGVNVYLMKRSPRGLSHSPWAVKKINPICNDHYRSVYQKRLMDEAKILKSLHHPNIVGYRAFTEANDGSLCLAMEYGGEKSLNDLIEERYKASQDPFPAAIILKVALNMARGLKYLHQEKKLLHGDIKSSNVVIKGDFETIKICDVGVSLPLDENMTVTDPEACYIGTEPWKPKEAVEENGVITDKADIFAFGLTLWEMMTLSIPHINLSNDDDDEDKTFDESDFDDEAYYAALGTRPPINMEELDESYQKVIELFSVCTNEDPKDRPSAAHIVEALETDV
inactive: [1] -0.002 | [2] 0.006 | [3] 0.006 | [4] 0.023 | [5] 0.029

NF1 (UniProt P21359)
inactive: [1] -0.03 | [2] -0.01 | [3] 0.03 | [4] -0.009 | [5] 0.016

MTFP1 (UniProt Q9UDX5)
Chain of UniProt Q9UDX5 (Q9UDX5 whole entry, looked up): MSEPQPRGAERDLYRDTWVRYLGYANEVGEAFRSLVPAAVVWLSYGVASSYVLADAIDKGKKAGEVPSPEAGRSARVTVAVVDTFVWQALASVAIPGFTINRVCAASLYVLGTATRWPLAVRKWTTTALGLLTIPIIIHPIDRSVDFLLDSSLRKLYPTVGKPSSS
inactive: [1] 0.005 | [2] -0.058 | [3] 0.03 | [4] 0.079 | [5] -0.222

NPM3 (UniProt O75607)
inactive: [1] 0.172 | [2] -0.045 | [3] -0.009 | [4] -0.03 | [5] -0.157

MT-ND1 (UniProt P03886)
Chain of UniProt P03886 (P03886 whole entry, looked up): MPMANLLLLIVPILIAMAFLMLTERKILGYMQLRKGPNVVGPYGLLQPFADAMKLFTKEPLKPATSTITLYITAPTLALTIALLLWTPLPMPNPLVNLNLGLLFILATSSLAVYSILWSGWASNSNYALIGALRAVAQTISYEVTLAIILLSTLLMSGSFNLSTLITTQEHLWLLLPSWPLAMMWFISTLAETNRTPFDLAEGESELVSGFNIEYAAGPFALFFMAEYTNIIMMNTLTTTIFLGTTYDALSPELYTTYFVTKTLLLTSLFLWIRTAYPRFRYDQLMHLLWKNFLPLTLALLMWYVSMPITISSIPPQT
inactive: [1] -0.057 | [2] -0.098 | [3] -0.055 | [4] -0.077 | [5] -0.039

ORC3 isoform 2 (UniProt Q9UBD5)
inactive: [1] 0.005 | [2] -0.031 | [3] 0.014 | [4] 0.021 | [5] 0.047

NEK9 (UniProt Q8TD19)
inactive: [1] -0.002 | [2] 0.002 | [3] -0.033 | [4] 0.017 | [5] -0.032

OARD1 (UniProt Q9Y530)
Chain of UniProt Q9Y530 (Q9Y530 whole entry, looked up): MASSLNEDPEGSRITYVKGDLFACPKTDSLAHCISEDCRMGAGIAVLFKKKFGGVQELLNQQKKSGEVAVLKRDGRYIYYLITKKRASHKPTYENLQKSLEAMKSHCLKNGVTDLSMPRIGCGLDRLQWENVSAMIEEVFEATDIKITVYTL
inactive: [1] -0.005 | [2] -0.014 | [3] 0.035 | [4] 0.044 | [5] -0.005

ORC5 (UniProt O43913)
inactive: [1] -0.037 | [2] -0.022 | [3] 0.029 | [4] 0.003 | [5] 0.021

NOA1 (UniProt Q8NC60)
inactive: [1] -0.087 | [2] 0.099 | [3] 0.023 | [4] -0.014 | [5] -0.07

NFIC (UniProt P08651)
inactive: [1] 0.023 | [2] 0.018 | [3] -0.056 | [4] 0.052 | [5] -0.177

NAT1 (UniProt P18440)
inactive: [1] 0.049 | [2] -0.021 | [3] 0.012 | [4] 0.015 | [5] 0.011

NIFK (UniProt Q9BYG3)
Chain of UniProt Q9BYG3 (Q9BYG3 whole entry, looked up): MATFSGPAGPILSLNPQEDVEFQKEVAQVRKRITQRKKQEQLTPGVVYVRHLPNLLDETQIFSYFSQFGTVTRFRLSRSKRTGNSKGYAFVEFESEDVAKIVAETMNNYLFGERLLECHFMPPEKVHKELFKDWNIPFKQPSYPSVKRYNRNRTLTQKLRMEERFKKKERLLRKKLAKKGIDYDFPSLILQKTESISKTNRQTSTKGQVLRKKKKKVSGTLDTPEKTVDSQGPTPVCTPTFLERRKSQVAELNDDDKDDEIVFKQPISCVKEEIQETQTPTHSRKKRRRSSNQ
inactive: [1] 0.065 | [2] 0.07 | [3] 0.015 | [4] 0.056 | [5] 0.047

MT-CYB (UniProt P00156)
Chain of UniProt P00156 (P00156 whole entry, looked up): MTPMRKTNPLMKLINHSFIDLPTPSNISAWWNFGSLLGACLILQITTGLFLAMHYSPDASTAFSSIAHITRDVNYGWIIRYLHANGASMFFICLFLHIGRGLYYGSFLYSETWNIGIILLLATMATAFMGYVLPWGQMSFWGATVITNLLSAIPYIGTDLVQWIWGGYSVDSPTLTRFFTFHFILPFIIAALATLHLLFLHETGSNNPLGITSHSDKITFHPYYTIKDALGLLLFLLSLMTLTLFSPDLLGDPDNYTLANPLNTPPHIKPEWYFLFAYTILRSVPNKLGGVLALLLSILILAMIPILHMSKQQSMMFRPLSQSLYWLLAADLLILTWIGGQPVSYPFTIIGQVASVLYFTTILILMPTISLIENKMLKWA
inactive: [1] 0.062 | [2] -0.091 | [3] -0.052 | [4] -0.132 | [5] -0.468

NR2C2 isoform 2 (UniProt P49116)
inactive: [1] -0.078 | [2] -0.08 | [3] -0.04 | [4] 0.243 | [5] 0.047

NUF2 (UniProt Q9BZD4)
Chain of UniProt Q9BZD4 (Q9BZD4 whole entry, looked up): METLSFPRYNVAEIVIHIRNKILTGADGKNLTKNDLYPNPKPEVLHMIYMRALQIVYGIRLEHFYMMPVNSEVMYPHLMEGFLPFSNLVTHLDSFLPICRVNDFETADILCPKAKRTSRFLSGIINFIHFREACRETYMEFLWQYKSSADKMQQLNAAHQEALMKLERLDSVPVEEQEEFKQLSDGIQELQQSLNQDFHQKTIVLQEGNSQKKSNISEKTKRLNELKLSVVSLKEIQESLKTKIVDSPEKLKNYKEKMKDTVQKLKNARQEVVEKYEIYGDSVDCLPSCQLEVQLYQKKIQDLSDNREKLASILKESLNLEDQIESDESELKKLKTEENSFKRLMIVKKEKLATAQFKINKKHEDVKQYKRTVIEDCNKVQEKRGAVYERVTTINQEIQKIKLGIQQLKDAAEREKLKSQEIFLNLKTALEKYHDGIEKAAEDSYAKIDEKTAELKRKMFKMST
inactive: [1] -0.03 | [2] 0.008 | [3] 0.018 | [4] 0.007 | [5] 0.016

NCKAP1L (UniProt P55160)
inactive: [1] -0.002 | [2] 0.021 | [3] -0.106 | [4] -0.061 | [5] 0.005

NGLY1 (UniProt Q96IV0)
inactive: [1] -0.011 | [2] 0.002 | [3] 0.016 | [4] -0.018 | [5] -0.07

NUDT4 isoform 2 (UniProt Q9NZJ9)
inactive: [1] 0.009 | [2] -0.011 | [3] 0.01 | [4] 0.067 | [5] -0.026

NELFCD (UniProt Q8IXH7)
inactive: [1] -0.035 | [2] 0.023 | [3] 0.018 | [4] 0.003 | [5] 0.025

From the supplement of paper PMC10849652
